# Test results from PubChem BioAssay (NCI).
# About 79,000 compounds went through this panel and 15% of them were active in at least one assay; those are over-represented in the sample as a whole. A number with no mark means an inactive call. Calls of active or inactive are those of the source. Cut-off read from the data, not from the text of the source: active = growth inhibition above about 70%; inactive = the rest.
# Experiments:
# [1] = NCI Yeast Anticancer Drug Screen. Data for the rad50 strain (AID 155);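 note: 0% = growth of vehicle-only cultures of the same strain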; settings: S. cerevisiae rad50 strain growth inhibition; at 50.0 µM; active compounds read high
# In short: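 Vehicle-treated cultures provide the reference for the growth inhibition reported for compound-exposed, repair-deficient yeast.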
# [2] = NCI Yeast Anticancer Drug Screen. Data for the mec2-1 strain (AID 157); settings: S. cerevisiae mec2-1 strain, at 50.0 µM, active compounds read high
# In short: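 mec2-1 yeast strain, carrying an alteration in DNA damage repair or cell cycle control, was exposed to compounds; growth inhibition was measured relative to vehicle-treated controls.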
# [3] = NCI Yeast Anticancer Drug Screen. Data for the sgs1 mgt1 strain (AID 161);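 note: 0% = growth of cultures given vehicle only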; settings: S. cerevisiae sgs1 mgt1 strain, at 50.0 µM, active compounds read high
# In short: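 Yeast cells carrying a defined DNA-repair defect were exposed to test compounds. Growth inhibition was measured relative to vehicle-treated controls.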
# [4] = NCI Yeast Anticancer Drug Screen. Data for the cln2 rad14 strain (AID 165);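 note: 0% = growth equal to vehicle treated cultures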; settings: S. cerevisiae cln2 rad14 strain, at 50.0 µM, active compounds read high
# In short: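 Yeast carrying cln2 and rad14 alterations (cell cycle control and DNA damage repair) were exposed to compounds. Growth inhibition was measured against vehicle-treated controls.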
# [5] = NCI Yeast Anticancer Drug Screen. Data for the bub3 strain (AID 167); settings: S. cerevisiae bub3 mutant strain, at 50.0 µM, active compounds read high
# In short: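 Mutant yeast screening strain plus compound; vehicle-treated cultures serve as the 0% inhibition reference.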
# [6] = NCI Yeast Anticancer Drug Screen. Data for the mlh1 rad18 strain (AID 175); settings: S. cerevisiae mlh1 rad18 strain growth inhibition; at 50.0 µM; active compounds read high
# In short: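 Growth inhibition of the yeast strain was measured after compound exposure and expressed relative to vehicle-treated controls. The strain carries defined defects in DNA damage repair.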
Structure (SMILES),growth inhibition [1],growth inhibition [2] [%],growth inhibition [3],growth inhibition [4] [%],growth inhibition [5] [%],growth inhibition [6]
CN1CCN(C(=S)N(C(=O)c2ccc(Cl)cc2)C2CCCCC2)CC1,-67%,-53.4,-54.8%,-26.4,-66.9,-65.7%
COc1ccc(/C(Cl)=C(\CNc2ccccn2)c2ccccc2)cc1OC,-14.4%,-21.9,-39.9%,-22.7,2.3,-34.1%
O=C(O)c1ccccc1C(=O)OCC1CCCc2ccccc21 (configuration not stated),11.7%,45.7,41.5%,-100,43.5,46%
NC(=O)c1ccccc1NC(=O)CCCOc1ccccc1,-11.5%,8.35,16.8%,-5.8,-14.3,9.2%
CC1CC=C2C=C(Cl)C=CC2(C)C1C (configuration not stated),1.8%,3.55,-2.85%,-9.2,9,-1.85%
COC(=O)C12OCC34C(CC(C(C)=O)C(C)(CC(=O)O)C3C(O)C1O)OC(=O)C(OC(=O)/C=C(\C)C(C)C)C24 (configuration not stated),10%,21.3,0.15%,9,7.6,6.95%
COc1ccc2c(C)cc(N/N=C(\C)C=O)nc2c1,19.9%,19.4,18.8%,11.9,10.8,-9.45%
O=c1oc2ccccc2cc1S(=O)(=O)c1ccccc1,1.35%,4.8,1.4%,-53.1,-0.95,18.4%
COc1ccc(OC)c(NC(=O)Nc2nccs2)c1,1.9%,42.9,29.1%,-5.25,36.6,32.5%
CON(C)S(=O)(=O)c1ccc(Cl)cc1,7.75%,-9.5,-4.15%,-18.9,-2.25,-6.2%
Clc1ccccc1-n1cccc1/C=N\N=C/c1cccn1-c1ccccc1Cl,0.15%,1.7,-6.1%,-53.7,-1.8,-8%
O=C1C[C@@H]2CCCC[C@@H]2C12SCCS2,-10.9%,-18.6,-6.95%,13.8,-9.45,-5.25%
CN(O)C(=O)c1ccccc1,5.45%,-8.4,-6.35%,11.9,15.1,16.9%
COc1ccc2nc3cc(Cl)ccc3c(Nc3ccc(C(O)CCN(C)C)cc3)c2c1 (configuration not stated),39.8%,-2.1,25.4%,24.4,-2.1,5.3%
O=C(CNCc1ccccc1)NC(Cc1ccccc1)c1ccccc1 (configuration not stated),8.15%,-14.3,0.35%,16.9,13.4,20.9%
COc1cccc(-c2nc(-c3cnccn3)n(C3OC(CO)C(O)C3O)n2)c1 (configuration not stated),-16.4%,-22.4,-12.8%,11.6,-45,-22.6%
CC(C)OCCCNc1ncnc2c1cnn2-c1ccc(Cl)cc1,3.55%,-9.15,3.55%,-11.8,-13.6,-4.9%
COC(=O)/C(C#N)=C1\CCC(OC)N1 (configuration not stated),-4.25%,6.95,-21.2%,3.7,-13.1,-24.9%
CCC(C)C(=O)c1c(O)c(C/C=C(\C)CCC=C(C)C)c(O)c2c(C(O)CC)cc(=O)oc12 (configuration not stated),21.8%,15.8,14.7%,18.1,20.1,42.9%
N#C/C(=C\c1cc(F)cc(F)c1)c1ccccn1,9.7%,-0.95,0.65%,3.25,3.2,30.2%
O=C(Cn1ccc(=O)[nH]c1=O)Nc1ccc(C(=O)O)c(O)c1,0.45%,-43.1,-24.9%,-45.8,-31.4,0.55%

Structure (SMILES),growth inhibition [1],growth inhibition [2] [%],growth inhibition [3],growth inhibition [4] [%],growth inhibition [5] [%],growth inhibition [6]
COc1cc2c(oc(=O)c3c4occc4cc(OC)c23)c2cccc(O)c12,-31.6%,-47,-37.2%,-13.6,-24.8,-56.2%
NC(=S)N1CC=CCC1,-8.65%,0.9,-3.4%,7.95,3.9,-6.8%
C#CCn1c(=O)c2ccccc2n(CC#C)c1=O,-10.3%,-1.6,-6.3%,15.8,9.05,23.9%
O=C(O)c1cscc1Cc1ccccc1,0.9%,-2.25,-1.7%,-21.1,-20.8,5.45%
Cc1nc(C)c(N2CCN(S(=O)(=O)N(Cc3ccccc3)Cc3ccccc3)CC2)c(=O)[nH]1,-22.7%,-5.95,-32.3%,3.85,-5.65,4.2%
Cc1cc(C)c(C(=O)c2ccccc2C(=O)c2ccccc2)c(C)c1,20.5%,-5.55,17.2%,20.2,20.6,11.5%
CN(C)CC1(Cc2ccccc2)CCC(Cc2ccccc2)C1=O (configuration not stated),85.5% (active),63.4,85.3% (active),54,45.6,86.3% (active)
COc1ccc(C2N3CCCCC3[C@@H]3c4[nH]c5ccccc5c4CCN23)c(OC)c1 (some centres not stated),-30.2%,-24.4,-26.6%,6.1,-5.3,-9.65%
O=C(O)c1c(Br)c(Br)c(Br)c(Br)c1C(=O)Nc1ccc([N+](=O)[O-])cc1,-14.6%,2.65,3.35%,4.75,3.15,-1.05%
c1ccc(Cn2nnnc2Nc2ccccc2)cc1,-19.2%,-10.7,-3.65%,19.8,26.4,10.4%
CCOc1ccc(OCC)c2c1C(=O)c1ccccc1C2=O,-6.8%,15.3,1.15%,-1.3,9.15,-5.8%
C1CCC(C2CCCC[N-]2)[N-]C1.C1CCC(C2CCCC[N-]2)[N-]C1.O=C(O)C(=O)O.[Ru+4] (configuration not stated),31.8%,9.4,16.2%,11.8,-3.25,7.9%
CNc1ccc(Oc2ccccc2)cc1[N+](=O)[O-],-2.2%,6.4,-11.3%,-34.6,-9.9,-11%
CC(=O)N1CCNC(c2ccccc2)C1(C)C (configuration not stated),-3.05%,-6.95,-11.3%,-9.3,-13.4,3.85%
O=[N+]([O-])c1ccc2[nH]c3nc4ncccc4nc3c2c1,-3.4%,3.35,4.7%,-20.1,0.25,0.7%
COC(=O)CNC(=O)C1CSC(C)(C)N1C=O (configuration not stated),-5.25%,-9.85,10.2%,2.4,47.9,-6.2%
COc1ccc(CNc2cc(OC)c(OC)c(OC)c2)cc1,-49.1%,-36.7,-9.55%,9.25,-20.4,-33.1%
CCN(CC)CCCNc1nc2ccccc2c2c1ncn2CC(C)C,-51%,5.4,-20.8%,27.1,13.2,6.35%
COc1cc(C(=O)OCCOC(=O)c2ccc(O)c(OC)c2)ccc1O,45.4%,13.8,25.4%,-25.5,51.7,40.5%
COC(=O)NS(=O)(=O)C1=Cc2cccc3cccc1c23,8.55%,4.95,9.25%,9.75,6.35,8.4%
COC1OC(COCc2ccccc2)C(OCc2ccccc2)C(OC)C1O (configuration not stated),-37.6%,-3,5.6%,-40.9,-2.3,-17.6%
